Laboratory results from the supplement of paper PMC3334620.
In all, about 33,000 sequences were measured (“E-score (-0.5 to 0.5)”: median about -8e-05, highest 2% from about 0.23 on). The sample as a whole holds a higher share of the highest values than the screen did.

target: T1, Nrg2 (UniProt P38082); test: PBM E-score (8-mer binding enrichment) (E-score (-0.5 to 0.5)); higher = stronger / more preferred TF binding; settings: protein concentration: 100 nM; construct: GST-full length
T1 sequence: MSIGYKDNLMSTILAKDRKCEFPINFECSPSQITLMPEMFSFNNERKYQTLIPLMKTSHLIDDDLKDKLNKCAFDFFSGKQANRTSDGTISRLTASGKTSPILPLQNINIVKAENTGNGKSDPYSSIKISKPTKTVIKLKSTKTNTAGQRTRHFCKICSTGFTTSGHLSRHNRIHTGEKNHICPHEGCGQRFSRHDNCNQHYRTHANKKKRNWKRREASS
Description: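 Universal 'all 10-mer' protein binding microarrays (Agilent AMADID 015681) probed with GST-tagged S. cerevisiae TFs (full-length or DBD) made by in vitro transcription/translation (PURExpress), about 100-200 nM. Bound TF was detected with fluorescent anti-GST. Each ungapped 8-mer (which stands for itself and its reverse complement) is scored by the PBM enrichment score (E-score), a modified Wilcoxon-Mann-Whitney statistic from -0.5 to +0.5, computed with the Universal PBM Analysis Suite. Scale: above 0.35 generally sequence-specific binding.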

Sequence	PBM E-score
CTGTATTA	0.147
ACTCAGGG	0.294
CTCTTTTA	-0.0622
ACGCGCGC	0.279
GGACAAGA	0.159
GTCAAACA	-0.117
ATAGCCGG	-0.145
AAGGGTGT	0.0853
CTTCATAC	0.112
CTTGATAA	0.147
ATACAATC	-0.0431
AAAGTTGC	0.0327
ATACTATC	0.013
CCAAAGCA	0.119
CTATCAAG	0.0817
CAATCGCC	0.00157
TATGTTAA	-0.127
ACTGAACC	-0.111
GTCATTAA	0.25
ATAGTAGC	0.25
ATGTCCGA	-0.0732
AGCCTGGA	-0.0491
GATGCAAA	0.0177
AAGAATGG	0.0626
CACGGCGA	0.0616

Sequence	PBM E-score
ATAATTAC	0.176
AGGGTCGC	0.243
AAATCAGA	0.129
TACCCCAA	0.247
AGTAGTAT	0.114
CAGGCGCC	0.0447
CGCAAAGA	0.111
ATCCGATA	0.00821
GCGCAGAC	0.0533
CAGAGACC	-0.212
GAATTTCC	0.252
GTGCAGCA	-0.172
GATACTAC	0.13
ACAACCAG	0.101
GGCGGGCA	-0.0772
GACTCGGA	-0.226
ACGTGGTG	-0.139
CATCTTAG	0.0135
AATATTAG	0.256
ATGAGATC	0.0358
ACTAATCG	0.278
AATCCCTC	-0.0866
CGGACCTC	-0.0835
GCCCCCAA	-0.331
CAAAAAAC	0.079

Sequence	PBM E-score
CGCATGCA	0.246
CAGGTCTA	-0.0487
AAGGGGTG	-0.00477
ACAGCGGG	-0.0296
CATTGACG	-0.0426
ACTCATTA	0.268
TGCCCGCA	0.148
ACTACTAC	0.0486
ATGGAATA	0.235
CGAGATTC	0.143
AATCGAAA	0.0902
CAGGGTAA	0.215
AACAATCT	0.0946
CGGGTTTA	0.104
ATGAGACA	0.0867
CCCGACCG	-0.0769
AACGACTC	-0.253
AGCCTCCC	-0.381
ATCAAACC	0.123
ATTAGTGG	0.15
AATAAGAG	0.115
CATTGCAG	0.0963
CAAACAAC	0.14
AGTAGATA	0.249
CCCATACG	-0.0789

Sequence	PBM E-score
AGTGTATG	0.0501
ACTAGTAT	0.246
GTCCAGAC	-0.175
CTTTAATA	0.125
TCAGAGCA	-0.0393
AATCTCGC	0.235
CAATTGCC	-0.00722
GAGGGATA	-0.145
GAGACTAA	-0.027
TCTCGCAA	-0.0499
CCAGGGGC	0.0624
ACAGCGAT	-0.201
ACCCCTGA	0.297
AACGGTCT	-0.127
ACCTGGAA	0.203
CCGGGCGA	-0.0266
CAACAGGA	-0.152
CTCTGCAG	-0.0279
AGCGCACT	-0.0126
GCGACAGA	0.238
GCCTGTAA	-0.225
AAGCGATT	-0.0219
GTCGGAAA	0.234
ATATAGTC	0.196
TACTAAAA	0.0854

Sequence	PBM E-score
ACGTTGAC	-0.00444
GTAACCCA	0.229
TCGCCGAA	-0.124
GCTACGCA	-0.108
AAGCTAAT	0.11
ATCGAAGA	0.193
CTGAGAAC	0.0907
AGAAGTAC	-0.0369
AAGCTGAG	-0.00374
AGGGTCGG	0.0394
CTATATAA	0.0499
TTAATTAA	0.198
ACCAGAAA	0.041
CATCGCGC	0.0459
AATTCGCT	0.318
AGTTTGAA	0.23
ATATGATG	0.0173
ATTTTCCG	0.249
AAAAATGA	0.0139
GTGGATTA	0.0668
ACACTGCT	-0.0746
CGGATAAA	0.234
GCATAGTA	0.23
GCAACCTA	0.0294
GCGGATAC	0.0466

Sequence	PBM E-score
ATGAGAGC	0.00785
ATCGGAAA	0.0359
CGCCCTAA	-0.171
GAATTATA	0.0673
GTGTAGCA	-0.149
CCTTGCTC	0.0643
GGAATAAC	0.132
ATACAACA	0.246
AAGGCGGG	-0.208
AGACGTCA	-0.0442
AACATAAC	0.134
ATACCCTG	0.295
CGGGTCTC	-0.0571
CTACTATA	0.143
ACCTCCCG	-0.177
CCGCAGAC	-0.105
CGCATATA	0.0344
CCTGAAGG	-0.0247
AATAAGAT	0.0228
TGGGCCCA	0.306
AGTCTGAG	-0.319
CACTAAAA	0.256
CGGCCGAA	0.0577
TTACTAAA	0.123
CATACTAC	0.151

Sequence	PBM E-score
CATCAGCG	-0.213
CTGAGACA	0.0347
ATTCAGGG	0.367
ACTCGGAC	0.0898
CCGCCCTC	-0.112
ACGACCCG	0.168
AATCGCAG	0.16
GAACCCCA	0.26
TAATTATA	0.319
CCCCTGAC	0.235
ATCTCAAT	0.0327
GTCAGCAC	-0.0154
GTGTAGTA	-0.0167
CGCGCAGA	0.232
AGGGTCCC	0.397
GCTAGCAA	-0.0969
ACTCATAT	-0.028
TCCAGAAA	0.0185
CAGGTAGC	-0.212
AATTGAGA	0.0993
CTTAGTCA	-0.0736
CCGCGCTC	0.0292
GTACTAGA	-0.00429
ATCTAACC	0.0422
ACAATACG	0.0515

Sequence	PBM E-score
GTTGGTCA	0.229
GATTCAAC	0.00265
AATAATAG	0.0626
CACGCCTA	-0.227
ATATTAAC	0.176
AGCAGTGA	0.234
TCGCGCGA	0.138
AATGAAGG	0.0439
GTAACCAA	0.0617
ATTCGGGC	-0.044
TAGACCAA	0.121
AACTGACT	-0.167
GGCCTAAC	0.0899
GAAGGAAA	-0.238
GTTAGCGA	-0.131
ATCCCATA	-0.0872
AAGCCCTC	-0.132
GAAACACC	0.0146
AAGACGTG	-0.0832
GGGACGAA	0.0439
ATATATAT	0.107
CGCGTTTA	0.0535
ACTCAAGC	-0.148
CATGGGCA	0.0918
CTAGGCAC	-0.162

Sequence	PBM E-score
CAAGAGAA	0.232
ATAATTGA	0.276
ACGAATTA	0.1
CCCTGTCC	0.0104
CGTCTTGC	0.0795
ATAGGAAC	-0.0698
ATTAAAAT	0.174
TGAGTTAA	0.0318
CACGCGCA	-0.0169
CCTACGCA	-0.133
AATATCGA	0.244
CTTGATTC	0.0772
CTGGCCTA	-0.0943
TCAACTAA	0.0939
ATTTTGAC	0.232
CATCTGTC	-0.0868
AGACCCTA	0.148
ACTTAGGG	0.0512
CCTCCAAA	-0.0762
CTTGATGC	-0.0811
CCAATACG	-0.165
TATGGGGA	0.283
CGCTTTTA	-0.0218
TAAAATGA	0.254
AATCGAGT	0.0016

Sequence	PBM E-score
AGCAACTC	-0.0833
ATTATTCG	0.295
TACCCTAA	0.107
ATCCCTGA	0.256
CAAGAACA	0.007
AGTAGGTC	-0.219
CCCTGACG	0.138
CACAGCCA	-0.0609
GCCGTACC	-0.0541
TAAATCGA	0.151
TCTCAACA	0.0641
AATTCTAC	0.231
ACCTATAC	-0.044
ATCGCGAT	0.271
AGAATACC	0.191
CGGATTGC	0.161
GGGCTGCA	0.0573
GCTAACAA	-0.0183
AATGCAAA	0.244
ATCCAGGA	-0.0938
GGATACAA	0.0295
CGAATCAG	0.122
TGTGAACA	-0.0105
GTCACGGA	-0.00114
GAGGGACC	0.0355

Sequence	PBM E-score
CAGACAAC	0.178
GGATCTGA	-0.0992
AGAGAAAG	-0.00961
CACCTGTC	0.0208
AAACAAAA	0.0254
AATAATTA	0.286
CACAAAAA	0.131
ATTGAGAC	0.0341
TCCGGTAA	-0.0902
ACGAATTG	0.0986
GGCAACTA	0.194
ACGCGCGG	0.192
AAATTCGA	-0.0488
CAATTTCC	0.108
GAAATGAC	0.249
TGGGGACA	-0.187
ATTTCTCA	0.0394
AAGCAGTA	-0.0813
AGGCTTGC	-0.173
ACCCCTAT	0.256
CCGCCCGA	0.148
AATCGTTC	0.0566
AGTCTTGA	-0.0377
CGGGCCAG	-0.0425
GTGGTCCA	0.0422

Sequence	PBM E-score
ACCTGAGC	0.0385
CCCTGGAG	0.05
CAATTCGG	0.0993
AGCATAGA	-0.0952
AAGGGCCG	-0.0822
AATCATAG	0.235
GTATGGTA	0.158
AATCGCCA	0.0545
ATAATACA	0.282
CAGCTCAC	-0.161
TAATTCCA	0.0521
AAGTCCGA	-0.0535
GATAGCAA	0.0872
CCGCTAAA	0.0162
CCCCTAGA	0.117
CACCGCAG	0.0838
CATGGCCG	0.258
CATTCGAA	0.0948
AGGGGGTC	-0.163
AGCGCTTA	0.131
ACTTCGGC	-0.0688
AGCAAGAA	0.0497
TATTAGAA	0.249
ATCCCCAC	0.247
CATGTTGA	0.258

Sequence	PBM E-score
ACACTAGC	-0.00995
GATAAATA	0.262
ATTAAAAC	0.241
AATTGCTA	0.0948
ACCCTTGG	0.198
ATAATCAT	0.235
GCAGGGCC	0.101
ACGAACAA	0.124
CCCACCCG	0.231
AACGGCGT	-0.11
ATGGGTTA	0.0918
GGAAATGA	0.25
AATCGCGG	0.162
ATGTGAGG	-0.0251
ACCTTAGC	0.025
AAAATGCG	0.0104
AAATTGTA	0.0349
ACCCACCC	0.243
AAGATCCC	0.132
GCCCTGGA	0.247
AGGACTAA	-0.0768
AATCATTA	0.0429
CGTATTAG	0.0345
CCCGATCG	-0.026
GTCCCTTA	0.288

Sequence	PBM E-score
CGCGCGTA	0.133
CATGCTAG	-0.00401
CTAAATTA	0.127
ATATCATA	0.174
CGGTGGCC	0.0203
GCATGATA	0.0399
ATTTCCCA	0.153
CCTTAGTC	-0.119
AGTCAGGA	0.0134
ACCGATCG	-0.0446
CACGGGGC	-0.0105
CATATTAG	0.124
AAATATAA	0.161
CAAATAGA	0.296
AAATAGAC	0.165
AGATGGTA	0.0502
AGGTGTAC	-0.145
ACAGAGCA	0.0833
AGGCGGGG	0.0214
